Compound activity: PubChem BioAssay, National Center for Advancing Translational Sciences (NCATS)
BAZ2B inh: inhibitors of human BAZ2B bromodomain | Q9UIF8 | AlphaScreen BAZ2B-H3K14Ac peptide displacement | Potency, µM (series often up to 114 µM), actives largely listed as inhibitors | 4.4% of 360,000 active | AID 504333; further: nearly all actives have a fitted effect of over 60% in size
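AlphaScreen luminescence quantifies BAZ2B engagement of H3K14Ac peptide; the protein and biotinylated peptide are both at 50 nM final, buffer PBS pH 7.4 with 0.01% Tween-20, all steps at room temperature.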
JMJD2A Tudor: inhibitors of human JMJD2A Tudor domain; Potency, µM (top dose mostly 114 µM), most hits filed as inhibitors; O75164; AID 504339; 4.4% of 390,000 active; AlphaScreen JMJD2A-Tudor / H3K4me3 peptide binding; further: nearly all actives have a fitted effect of over 50% in size
Target sequence (O75164 whole entry, looked up, the tested form may be a part): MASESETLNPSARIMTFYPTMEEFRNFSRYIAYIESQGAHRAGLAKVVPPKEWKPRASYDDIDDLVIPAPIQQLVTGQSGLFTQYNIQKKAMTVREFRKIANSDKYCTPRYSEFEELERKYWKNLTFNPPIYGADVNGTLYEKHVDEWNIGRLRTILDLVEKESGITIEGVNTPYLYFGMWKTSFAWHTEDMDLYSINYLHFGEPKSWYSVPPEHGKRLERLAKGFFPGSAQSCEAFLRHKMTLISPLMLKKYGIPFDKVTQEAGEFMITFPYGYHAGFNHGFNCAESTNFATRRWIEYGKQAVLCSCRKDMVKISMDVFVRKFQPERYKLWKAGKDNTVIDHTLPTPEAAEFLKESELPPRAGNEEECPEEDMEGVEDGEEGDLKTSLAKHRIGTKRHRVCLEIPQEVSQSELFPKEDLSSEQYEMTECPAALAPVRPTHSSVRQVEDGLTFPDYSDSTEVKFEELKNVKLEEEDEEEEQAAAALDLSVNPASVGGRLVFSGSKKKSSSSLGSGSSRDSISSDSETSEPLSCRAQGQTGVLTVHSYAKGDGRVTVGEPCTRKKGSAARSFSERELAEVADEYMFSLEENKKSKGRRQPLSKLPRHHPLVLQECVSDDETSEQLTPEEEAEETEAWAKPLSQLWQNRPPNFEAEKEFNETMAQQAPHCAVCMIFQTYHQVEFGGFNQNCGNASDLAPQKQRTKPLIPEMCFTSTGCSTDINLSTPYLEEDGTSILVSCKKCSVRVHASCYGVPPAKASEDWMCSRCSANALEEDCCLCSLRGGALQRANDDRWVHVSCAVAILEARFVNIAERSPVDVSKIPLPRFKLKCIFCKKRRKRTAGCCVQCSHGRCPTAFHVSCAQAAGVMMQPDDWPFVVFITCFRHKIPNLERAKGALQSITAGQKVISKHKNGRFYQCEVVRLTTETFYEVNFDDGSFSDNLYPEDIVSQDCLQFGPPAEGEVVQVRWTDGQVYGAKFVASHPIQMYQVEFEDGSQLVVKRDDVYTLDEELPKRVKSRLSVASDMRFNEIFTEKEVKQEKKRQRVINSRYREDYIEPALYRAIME
Six1-Eya2 inh: inhibitors of human Six1/Eya2 interaction; Q15475+O00167; AlphaScreen GST-Six1/His-Eya2 binding, biochemical; active compounds read low; activity change, % (test concentration not listed); 0.56% of 360,000 active; AID 651725; in the data active means activity change below about -65%; inconclusive means mostly about -30% to -63%
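AlphaScreen with GST-Six1 and His-Eya2 (5X mix: 250 nM and 500 nM), glutathione donor and nickel acceptor beads; buffer 50 mM Tris pH 8.0, 300 mM NaCl, 1 mM TCEP; 1 h at 37 C in the dark.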
HP1b chromo inh: HP1-beta chromodomain-methylated histone interaction inhibition | P83916 | AlphaScreen HP1-beta / biotin-H3K9me3 peptide binding | Potency, µM (series often up to 114 µM), hits mostly inhibitors | 0.56% of 390,000 active; further: nearly all actives have a fitted effect of over 70% in size
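AlphaScreen: HP1-beta (50 nM) preformed 30 min with biotin-H3(1-18)K9me3 peptide (50 nM) in PBS pH 7.4, 0.01% Tween-20. Compound added for 30 min at RT, then streptavidin donor/nickel chelate acceptor beads (10 ug/mL) for 30 min.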
TDP1 inh: inhibitors of human tyrosyl-DNA phosphodiesterase TDP1; AID 485290; 0.28% of 350,000 active; recombinant TDP1, AlphaScreen DNA substrate cleavage; Potency, µM (doses to about 130 µM), actives largely listed as inhibitors; further: nearly all actives have a fitted effect of over 40% in size
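AlphaScreen read-out: signal falls as enzyme removes the 3' tyrosine-FITC from a 5'-biotinylated DNA oligo (15 nM, 5 min, RT). Enzyme was E. coli-made recombinant Tdp1 at 1 nM, exposed to compound for 15 min beforehand; beads 10 ug/ml, 10 min.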
CtBP-E1A blk: inhibitors of CtBP/E1A interaction | 0.49% of 340,000 active | activity change, % (no concentration beside the values) | AlphaScreen GST-E1A/His-CtBP binding, 1536-well; active compounds read low; in the data active means activity change below about -65%; inconclusive means mostly about -30% to -63%
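AlphaScreen with 125 nM GST-E1A and 125 nM His-CtBP (5X stocks) in Tris pH 8.0, 300 mM NaCl, BSA, Tween 20, TCEP. Compounds preincubated 2 h at 37 deg C, then glutathione donor/nickel acceptor beads added for 1 h at 37 deg C in dark.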
Numbers stand for hits; i = inactive; ? = inconclusive; nt = not tested or not shown; ! = not confirmed by another sample; [ ] = dose if it differs, or a comment. Compounds with a hit are over-represented: about 5.3% of the library has one in this group of screens. Unless noted, the call rests on the fitted dose curve; in most records, active means well fitted inhibition curve with a large enough effect; inconclusive means small, poorly fitted or top-dose-only effect; inactive means no such curve, though single readings can be large or run the other way.

SMILES	BAZ2B inh	JMJD2A Tudor	Six1-Eya2 inh	HP1b chromo inh	TDP1 inh	CtBP-E1A blk
Brc1cccc(OCCCCN2CCCCC2)c1	?	50µM	i	?	i	i
O=C(Nc1cccc(S(=O)(=O)N2CCCCCC2)c1)c1ccc2ccccc2n1	i	i	i	i	i	i
O=C(CSc1nc2ccccc2s1)Nc1cc(S(=O)(=O)N2CCOCC2)ccc1O	?	50µM	i	i	i	i
CCOC(=O)c1cnc2ccc(OC)cc2c1Nc1ccc(N2CCN(C)CC2)cc1	35µM	32µM	i	i	nt	?
COC(=O)c1ccccc1NC(=S)NC(=O)COc1ccccc1Cl	i	i	i	i	i	i
COc1ccc(NC(=O)Cn2nnc(C(=O)NCc3ccc4c(c3)OCO4)c2N)c(OC)c1	i	28µM	i	i	i	i
O=C1NC(=S)NC1=Cc1ccc(O)cc1	nt	i	i	i	nt	i
CCN(CC)S(=O)(=O)c1ccc(Oc2ccccc2)c(N)c1	nt	i	i	i	i	i
O=C(CSc1ccsc1[N+](=O)[O-])Nc1cc(F)ccc1F	20µM	45µM	i	?	i	nt
C=CCOC(=O)/C=C/C(=O)NC(N)=O	i	?	i	18µM	nt	nt
COc1ccc2oc(-c3ccc(O)cc3)cc(=O)c2c1	nt	nt	nt	nt	i	nt
CCCOc1ccc(C(=O)Nc2cc3c(cc2N2CCOCC2)n(C)c(=O)n3C)cc1	i	i	nt	i	i	nt
Cc1ccc(SCc2nc(-c3ccc(C(=O)NCc4ccc(Cl)cc4)cc3)oc2C)cc1	i	i	nt	i	i	nt
COc1ccc(C(=O)Cc2cc(OC)c(OC)cc2[N+](=O)[O-])c(OC)c1	i	i	i	i	i	i
Cc1ccc(OCC(=O)N2CC3(C)CC2CC(C)(C)C3)cc1 (stereo not drawn)	i	i	i	i	i	i
CN1CCN(/N=C/c2ccc(-c3ccc([N+](=O)[O-])cc3Cl)o2)CC1	28µM	56µM	i	?	i	i
C/C(=N\Nc1nc2ccccc2[nH]1)c1ccc2c(c1)OCO2	?	40µM	?	?	i	?
CCSc1ncc(Cl)c(C(=O)N(Cc2ccc(N(C)C)cc2)Cc2ccco2)n1	10µM	18µM	nt	?	i	nt
CCOc1ccc(CNC(=O)C2=Cc3cc(Br)ccc3OC2)cc1OC	i	i	nt	i	i	nt
CCCOc1ccc(CNC(=O)c2[nH]c3cc(OC)ccc3c2Sc2ccccc2)cc1	i	i	nt	i	i	nt
Cc1ccc(NC(=O)Cn2ncc3c4ccccc4n(Cc4ccccc4)c3c2=O)cc1Cl	i	i	nt	i	i	nt
CC(C)CCNC(=O)N1CCN(S(=O)(=O)c2ccc3c(ccn3C)c2)CC1	i	i	nt	i	i	nt
Cc1c(C(=O)O)cnc2c([N+](=O)[O-])cnn12	i	8.9µM	i	i	i	i
O=C(OCC#CCSc1nnc(-c2cccc3ccccc23)o1)c1ccco1	79µM!	i	i	i	i	i
CCCCC(=O)N/N=C/c1ccc(Sc2cccc3cccnc23)o1	i	i	-80.4	i	i	-88.1
SMILES	BAZ2B inh	JMJD2A Tudor	Six1-Eya2 inh	HP1b chromo inh	TDP1 inh	CtBP-E1A blk
COc1ccc(N2CCN(C(CNS(=O)(=O)c3c(C)cc(C)cc3C)c3ccco3)CC2)cc1 (stereo not drawn)	32µM	22µM	nt	i	i	nt
O=Cc1ccc(OC2C=CC(c3ccccc3)OC2CO)cc1 (stereo not drawn)	nt	nt	nt	nt	i[21 µM]	nt
CCc1ccc(Nc2n[n+](-c3ccccc3)c(-c3ccc(OCc4ccccc4)cc3)s2)cc1	50.1µM	i	i	i	nt	i
C=CCn1c(SCC(=O)c2ccc(O)c(O)c2)nnc1-c1ccc(OC)cc1	i	?	i	i	nt	i
CC(Nc1n[nH]c(=S)[nH]c1=O)C(=O)OCc1ccccc1 (stereo not drawn)	i	i	i	i	i	i
COc1ccc(Cl)cc1NC(=O)N1CCN(S(=O)(=O)c2ccc3c(ccn3C)c2)CC1	i	i	nt	i	i	nt
O=C1CSC(=S)N1N=Cc1ccc(Cl)s1	nt	28µM	?	?	nt	?
O=C(N/N=C/c1ccc2c(c1)OCO2)c1cc2ccccc2o1	?	i	i	i	50.1µM	i
COc1ccc(C(c2nnnn2Cc2ccccc2)N2CCN(c3nc4ccccc4s3)CC2)cc1OC (stereo not drawn)	i	79µM	i	i	i	i
COCC1CCCN(C(=O)c2ccc(OC3CCN(Cc4ccccn4)CC3)cc2)C1 (stereo not drawn)	i	28.2µM	i	i	i	i
Cc1ccc(OCCN2CCN(c3nc(NCc4ccco4)c4ccccc4n3)CC2)cc1	?	56.2µM	i	i	i	i
CC1(C)CC2CC(C)(CN2CC(O)c2ccccc2)C1 (stereo not drawn)	?	5.6µM	i	i	nt	nt
Cc1ccc(C(=O)OC(C)C(=O)c2cc(C)c(C)cc2C)o1 (stereo not drawn)	i	i	i	i	56µM	i
CCc1nc2ccc(C(=O)Nc3ccc(NC(C)=O)cc3)cc2nc1CC	i	i	i	i	i	i
COc1ccccc1CCNC(=O)c1cccn1-c1nnc(N2CCCC2)s1	i	i	nt	i	i	nt
CC(=O)N1CCn2c3c(c(=O)c4cc(C)ccc42)CCC31 (stereo not drawn)	i	i	i	i	i	i
Clc1nc(-c2ccccn2)nc2scc(-c3ccccc3)c12	i	i	-73	i	i	i
CSc1nc2ccc(NC(=O)C3=NNC(=O)CC3)cc2s1	i	i	i	i	i	nt
CC1=C(/C=C/C(C)=C/C=C/C(C)=C/C(=O)Nc2ccc(O)cc2)C(C)(C)CCC1	i	50.1µM	i	?	i	i
CCC1OCCC=CC1C (stereo not drawn)	nt	nt	nt	nt	i[21 µM]	nt
Cc1cc(N2O[C@H]3C=C[C@@H]2C3)no1	nt	79µM	i	i	nt	i
Cc1nc2ccc(NC(=S)NCCCO)cc2nc1C	i	i	i	79.4µM	i	i
Cc1cc(C)c(C)c(N=Nc2nc3ccccc3n2C)c1C	7.94µM	11.2µM	i	12.6µM	i	i
O=C(COc1nsnc1N1CCOCC1)N/N=C/c1ccccc1O	?	i	-90	i	i	i
O=C1CCc2cc([S+](=O)([O-])Nc3ccc(N[S+](=O)([O-])c4ccc5c(c4)CCC(=O)N5)cc3)ccc2N1	nt	i	nt	nt	i	nt
SMILES	BAZ2B inh	JMJD2A Tudor	Six1-Eya2 inh	HP1b chromo inh	TDP1 inh	CtBP-E1A blk
CCN(CC)c1ccc(Nc2nc(Cl)ncc2Br)cc1	35.5µM	28.2µM	?	?	nt	?
Cc1ccc2c(Cl)c(Cc3ccccc3)c(=S)[nH]c2n1	nt	32µM	i	?	nt	i
CCN(CC)c1ccc(NC(=O)OC)cc1	?	?	i	i	i	i
Cc1cc(C)cc(N2C(=O)CC(Sc3nnnn3-c3ccccc3)C2=O)c1 (stereo not drawn)	?	i	i	i	i	i
C=C(CC(=O)OC)C[C@]1(CC(=O)OC)CC2(CC=C(C)C)C(=O)C(C(=O)c3ccccc3)=C(OC(=O)c3ccc(Br)cc3)C(CC=C(C)C)(C1)C2=O (stereo partly drawn)	nt	nt	nt	nt	i[21 µM]	nt
Cc1cccc(C)c1NC(=O)C(c1ccccc1)N1CCC(c2ccccc2)CC1 (stereo not drawn)	nt	nt	i	nt	nt	i
